Structures are written as SMILES. Values joined by “and” are separate entries in the source; they are usually repeats but may differ in a detail not shown here. Equal entries are not always repeated. A structure can be active in one record and inactive in another. Active and inactive are the calls of the source. A call without a number means that no potency is given here. The call rests on the fitted dose curve.
Potency means the concentration at half of the fitted maximal effect.

For this assay, the target named is Estrogen receptor (Homo sapiens) (UniProt P03372). Nature of the assay: qHTS assay to identify small molecule agonists of the estrogen receptor alpha (ER-alpha) signaling pathway in the presence of an antagonist (AID 1259383). Further: nearly all actives have a fitted effect of over 15% in size. On activation: top concentration of the series differs between compounds. The settings on record: VM7Luc4E2 cells, ERE-luciferase, +ICI-182,780, 22 h; series mostly up to 92.4 µM; activation: at the top concentration. The text has this: National Center for Advancing Translational Sciences [NCATS] NIH Chemical Genomics Center [NCGC] U.S. Environmental Protection Agency [EPA] National Institutes of Environmental Health Sciences [NIEHS] National Toxicology Program [NTP] Assay overview: Estrogen receptor (ER), a member of nuclear hormone receptor plays an important role in development, metabolic homeostasis and reproduction. Two subtypes of ER, ER-alpha and ER-beta, have similar expression patterns with some uniqueness in both types. Endocrine disrupting chemicals (EDCs) and their interactions with steroid hormone receptors like ER causes disruption of normal endocrine function. Therefore, it is important to understand the effect of environmental chemicals in ER signaling pathway. For identifying ER agonists, VM7Luc4E2 cell line has been used in the current assay. VM7Luc4E2 cell line (provided by Denison MS, University of California) endogenously expresses full-length ER-alpha and is stably transfected with a plasmid containing four estrogen responsive elements (ERE) upstream of a luciferase reporter gene. This current screening for measuring luciferase reporter gene activity using VM7Luc4E2 cells against Tox21 10K library collection is a confirmation study on agonist mode screening in presence of ER-antagonist (ICI-182,780) at 10.0nM final concentration.
Chain of Estrogen receptor (Homo sapiens) (P03372 whole entry, looked up): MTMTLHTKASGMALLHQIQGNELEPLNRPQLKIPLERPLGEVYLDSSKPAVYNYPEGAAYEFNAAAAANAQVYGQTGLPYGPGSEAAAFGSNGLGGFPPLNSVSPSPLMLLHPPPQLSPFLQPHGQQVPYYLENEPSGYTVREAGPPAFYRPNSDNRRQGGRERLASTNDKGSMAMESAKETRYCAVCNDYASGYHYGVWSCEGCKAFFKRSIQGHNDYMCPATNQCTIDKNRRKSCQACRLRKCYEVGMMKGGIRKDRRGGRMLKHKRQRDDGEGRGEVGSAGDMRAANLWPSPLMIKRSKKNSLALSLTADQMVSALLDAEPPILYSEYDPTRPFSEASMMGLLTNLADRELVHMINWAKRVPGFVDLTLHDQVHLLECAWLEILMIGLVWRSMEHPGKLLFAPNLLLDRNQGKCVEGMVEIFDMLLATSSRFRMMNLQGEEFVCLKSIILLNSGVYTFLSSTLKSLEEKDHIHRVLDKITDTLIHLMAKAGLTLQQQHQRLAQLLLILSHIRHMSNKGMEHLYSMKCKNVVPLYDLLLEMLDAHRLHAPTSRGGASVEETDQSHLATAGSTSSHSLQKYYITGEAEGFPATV
Assay Protocol Summary: VM7Luc4E2 cells were cultured in phenol red free assay medium containing 10% charcoal stripped FBS for 5 days prior to the assay. The cells were dispensed at 4,000 cells in 4uL of assay medium per well into white wall/solid-bottom 1536-well plates (Corning Life Sciences, Corning, NY) using a Multidrop Combi (Thermo Fisher Scientific Inc., Waltham, MA) dispenser. After the assay plates were incubated at 37C and 5% CO2 for 24hr, 1uL of 10.0nM (final concentration) ICI-182,780 or assay buffer was added using two separate tips of Flying Reagent Dispenser (FRD, Aurora Discovery, San Diego, CA). Then 23nL of compounds dissolved in DMSO at 15 concentrations and positive controls or DMSO only was transferred to the assay plates by a Pintool station (Wako, San Diego, CA). The assay plates were incubated at 37C and 5% CO2 for 22hr. For luciferase read, 4uL/well ONE-Glo reagent (Promega Corporation, Madison, WI) was added to each well using FRD and after 30min incubation at room temperature, luminescence signal was measured on ViewLux plate reader (PerkinElmer, Shelton, CT).
In general terms: qHTS replaces the single test concentration by a dilution series.
Take `CC1=C(C)S(=O)(=O)CCS1(=O)=O`: the Potency entry is “inactive”. On the same count and under the same terms, the value for `O=C(O)CCCC[C@@H]1SC[C@@H]2NC(=O)N[C@@H]21` was “inactive”; that for `CCOC(=O)NNc1nncc2ccccc12` was “inactive”. On to `Fc1ccc(Br)cc1`, for which the Potency is 61.8 µM (active) and inactive. For `Cc1ccc2oc(=O)ccc2c1`, the Potency entry was “inactive”. Still for that read-out and setting: the value for `COc1ccc(NC(C)=O)cc1N` was “inactive”; that for `CC[C@H](C)C(=O)O[C@H]1C[C@@H](C)C=C2C=C[C@H](C)[C@H](CC[C@@H]3C[C@@H](O)CC(=O)O3)[C@H]21` was “inactive”. On the same count and under the same terms, to `Cc1ccc(N(C)C)cc1` belongs “inactive”; to `CCCCCCCCCCCCS`, “inactive”.

Take `c1ccc(OCCOc2ccccc2)cc1`: the “activation” value is 6.71% (inactive). As for `CCN(CC)CCCC(C)Nc1ccnc2cc(Cl)ccc12` (stereo not given), the activation is -0.124% [at 8.39 µM] (inactive) and -1.51% [at 19 µM] (inactive).

On to `O=C(O)c1cc(O)c(O)c(O)c1`, for which the Potency entry was “inactive”.

On to `O=c1[nH]c(=O)n([C@H]2C[C@H](O)[C@@H](CO)O2)cc1Br`, for which the Potency result is “inactive”. In the case of `O=C(OCCOCCOC(=O)c1ccccc1)c1ccccc1`, the Potency result was “inactive”.

Regarding `CC1=CCC2CC1C2(C)C` (stereo not given), the Potency entry is “inactive”. Still for that read-out and setting: to `CCCCCCOCCO` belongs “inactive”; to `Cc1cccc(O)c1`, “inactive”; to `O=C(O)c1cc(=O)c2c(OCC(O)COc3cccc4oc(C(=O)O)cc(=O)c34)cccc2o1`, “inactive”.

As to `OCCOCCOCCO`, the Potency entry was “inactive”.

With `CC(=O)OCC(=O)[C@@]12N=C(C)O[C@@H]1C[C@H]1[C@@H]3CCC4=CC(=O)C=C[C@]4(C)[C@H]3[C@@H](O)C[C@@]12C`, the Potency result is “inactive”. Still for that read-out and setting: to `CC(=O)c1ccccc1` belongs “inactive”; to `CN(C)CCCN`, “inactive”. Same read-out and setting: to `CC(C)(N)CO` belongs “inactive”; to `CC(=O)Nc1ccccc1`, “inactive”. Same read-out and setting: to `O=P(OC(CCl)CCl)(OC(CCl)CCl)OC(CCl)CCl` belongs “inactive”.

Take `CCCCCCCCCCCCCCO`: the Potency entry was “inactive”.

With `C#CCN(C)Cc1ccccc1`, the Potency entry is “inactive”. On to `C=CCOC(=O)c1ccccc1C(=O)OCC=C`, for which the Potency result was “inactive”. On the same count and under the same terms, the value for `O=S1(=O)CC=CC1` was “inactive”; that for `c1ccc2c(c1)ccc1ccccc12` was “inactive”; that for `C=C(C)C(=O)Nc1ccc(Cl)c(Cl)c1` was “inactive”. Same read-out and setting: the value for `Cc1cc(C)c(C)cc1C` was “inactive”; that for `CCCCCCCCCC` was “inactive”. Regarding `CCN(CC)c1ccc(C(=O)c2ccccc2C(=O)O)c(O)c1`, the “activation” value was 10.9% (inactive). On to `CC(C)c1ccc(S(=O)(=O)O)cc1`, for which the Potency result is “inactive”. Still for that read-out and setting: to `OC[C@H]1O[C@@](CO)(O[C@H]2O[C@H](CO)[C@@H](O)[C@H](O)[C@H]2O)[C@@H](O)[C@@H]1O` belongs “inactive”; to `FC(F)(F)c1ccc(Cl)c(Cl)c1`, “inactive”; to `CC(=O)Nc1cccc(O)c1`, “inactive”.

As for `CC(O)COCC(C)O` (stereo not given), the Potency entry was “inactive”. Still for that read-out and setting: the value for `CCc1cccc(C)c1N` was “inactive”.
